High-throughput results: PubChem BioAssay, National Center for Advancing Translational Sciences (NCATS)
Most compounds without a hit are left out; they make up all but 7.3% or so of the library.
SMN2 splice up: enhancers of SMN2 splice variant expression; HEK293 SMN2-luciferase splicing reporter, luminescence, 30-36 h; Potency, µM (highest dose often 46.1 µM), for inactives: at the highest dose activity change, positive = activation, most hits filed as activators; 210,000 tested, 2.8% active; further: % of control where 0% means no effect; nearly all actives have a fitted effect of over 55% in size
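qHTS luciferase splicing reporter: luminescence rises when SMN2 exon 7 is included in transfected HEK293 cells. Compound exposure lasted 30-36 h at 37C, with 4.5 mM final sodium butyrate as control, followed by a ONE-Glo read.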
NPC1 prom act: NPC1 promoter activation | Huh7 NPC1 promoter luciferase reporter, 24 h | Potency, µM (doses to about 9.22 µM), for inactives: at the top dose activation, actives largely listed as activators | 320,000 tested, 2.4% active | AID 485313; further: % of control where 0% means no effect; nearly all actives have a fitted effect of over 60% in size
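Luciferase expression driven by the NPC1 promoter was measured in stably transfected Huh7 cells after a 24 h compound incubation, using a luciferase reagent and a luminescence read.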
Rab9 promoter act: activates the Rab9 promoter; Huh7 Rab9 promoter-luciferase reporter, luminescence, 24 h; Potency, µM (top dose mostly 9.22 µM), for inactives: at the top dose activation, negative = inhibition, most hits filed as activators; 320,000 tested, 2.8% active; further: % of control where 0% means no effect; nearly all actives have a fitted effect of over 60% in size
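Luciferase signal after 10 min detection reagent at ambient indicates Rab9 promoter upregulation; stably transfected Huh7 cells were treated 24 h with compound in DMSO at 37 °C, 5% CO2.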
ELG1 genotox: induces genotoxicity in HEK293T cells with luciferase-tagged ELG1. Potency, µM (top dose mostly 46 µM), without a hit: top-dose activity change, positive = activation, actives largely listed as activators. HEK293T ELG1-luciferase reporter, luminescence, 16 h. 330,000 tested, 1.3% active; further: % of control where 0% means no effect; nearly all actives have a fitted effect of over 60% in size
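Step 1: seed 2,000 HEK293T ELG1-luciferase cells per well. Step 2: add compound or DMSO, incubate 16 hr at 37 °C. Step 3: ONE-Glo, 30 min at room temperature, read luminescence.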
Luc counter: counter-screen: inhibitors of Kinase-Glo firefly luciferase; Q27757; Kinase-Glo luciferase, ATP luminescence, 8 min; Potency, µM (top dose mostly 38.3 µM), for inactives: at the highest dose activity change, negative = inhibition, hits mostly inhibitors; 200,000 tested, 0.28% active; AID 1379; further: on the % scale 0 is the no-effect control and ±100 the full control effect; nearly all actives have a fitted effect of over 60% in size
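Light output from Kinase-Glo luciferase with luciferin and 10 uM ATP in 50 mM imidazole pH 7.2, KCl, MgCl2, Tween 20, BSA; compound pin-delivered, 8-min ambient incubation, then luminescence read.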
FLuc modulator: counter-screen for miR-21 project: firefly luciferase inhibitors or activators; 360,000 tested, 6.9% active; Potency, µM (doses to about 57.5 µM), inactives show at the highest dose activity change, negative = inhibition, most hits filed as inhibitors; purified FLuc, Km substrates, luminescence inhibition; P08659;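 further: plate controls were vehicle for no effect and reference inhibitor for full effect; nearly all actives have a fitted effect of over 55% in size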
Target sequence (P08659 whole entry, looked up): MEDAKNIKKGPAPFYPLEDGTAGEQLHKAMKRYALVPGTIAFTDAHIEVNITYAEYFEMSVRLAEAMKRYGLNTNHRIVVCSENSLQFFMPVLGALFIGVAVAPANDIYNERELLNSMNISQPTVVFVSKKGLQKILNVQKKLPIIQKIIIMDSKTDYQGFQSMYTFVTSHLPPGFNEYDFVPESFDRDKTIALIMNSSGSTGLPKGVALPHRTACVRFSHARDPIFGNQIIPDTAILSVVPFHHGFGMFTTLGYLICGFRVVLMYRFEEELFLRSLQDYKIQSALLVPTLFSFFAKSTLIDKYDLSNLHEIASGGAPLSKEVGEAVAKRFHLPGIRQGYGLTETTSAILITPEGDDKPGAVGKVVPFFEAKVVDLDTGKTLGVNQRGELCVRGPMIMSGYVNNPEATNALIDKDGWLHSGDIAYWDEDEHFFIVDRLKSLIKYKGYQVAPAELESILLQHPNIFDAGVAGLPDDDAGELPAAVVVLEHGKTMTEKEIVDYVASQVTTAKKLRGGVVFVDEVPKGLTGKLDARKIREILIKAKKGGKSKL
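Purified P. pyralis luciferase (10nM final) with 10uM D-luciferin and 10uM ATP (Km levels) in 50mM Tris acetate pH 7.5, 10mM Mg acetate, 0.01% Tween-20, 0.05% BSA; qHTS 6-point titration, ~60 µM downward; luminescence read.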
The depositor's hits bear a star; u = inconclusive; x = not tested or not shown; [ ] = remark or other dose. The call rests on the fitted dose curve; in most records, active means well fitted curve in the direction sought with a large enough effect; inconclusive means small, poorly fitted or top-dose-only effect, or another doubt; inactive means no such curve, though single readings can be large; an effect the other way counts as inactive or inconclusive. Potency means the concentration at half of the fitted maximal effect.

SMILES	SMN2 splice up	NPC1 prom act	Rab9 promoter act	ELG1 genotox	Luc counter	FLuc modulator
N#C/C(=C\c1ccc(-c2ccc(C(=O)O)cc2)o1)C(=O)Nc1ccccc1C(=O)O	-5%	x	x	x	x	13µM*
O=C(NC1CCCCCCC1)NC1CCCCC1	u	3.5µM*	4µM*	u	0%	17µM*
O=C(COc1cccc(Br)c1)N/N=C1\CCCc2ccccc21	10%	7%	15%	9%	-2%	u
COc1ccc(CCNC(=O)c2ccc3c(c2)N(Cc2c(F)cccc2Cl)C(=O)CS3)cc1OC	x	x	x	x	x	-5%
COCCn1c(C)cc(C(=O)COC(=O)C23CC4CC(CC(O)(C4)C2)C3)c1C	u	0.35µM*	0.35µM*	u	10%	1.5µM*
COc1ccc(-c2noc(-c3cc4ccccc4oc3=O)n2)cc1	15%	7%	4%	-2%	-6%	-13%
O=C(Nc1ccc2c(c1)CCC2)c1cccc(F)c1	11µM*	3.2µM*	1.4µM*	8.2µM*	-22%	5.4µM*
CC1CCCN(c2csc3ccccc3c2=O)C1 (stereo unspecified)	x	x	x	x	x	8.5µM*
NC(N)=N[C@H](CC(=O)O)c1ccccc1	-15%[9.22 µM]	x	x	x	-6%[7.66 µM]	x
CN(C)C1C(=O)C(C(N)=O)C(=O)C2(O)C(=O)C3C(=O)c4c(O)ccc(Cl)c4C(O)C3CC12 (stereo unspecified)	x	x	x	x	0%[39.9 µM]	x
Cc1ccc(NC(=S)NCCC2=CCCCC2)cc1	20µM*	u	3.5µM*	17%	-2%	u
O=c1[nH]ncc(N/N=C\c2ccncc2)c1Cl	u	1%	-5%	u	0%	-1%
CCc1ccc(NS(=O)(=O)c2ccc3[nH]cc(C(=O)NCCCOC(C)C)c(=O)c3c2)cc1	-8%	x	x	x	x	-9%
O=C(CCc1ccccc1)Nc1ccc2c(c1)OCCO2	13µM*	3.2µM*	1.8µM*	u	-1%	6µM*
CC(C)OC(=O)CSc1nnnn1-c1ccc2c(c1)OCCO2	-1%	22%	u	2%	1%	17µM*
COc1ccc(/C=C/C(=O)c2ccc(O)cc2)cc1	x	11%	u	u	x	3.4µM*
CCCCOC(=O)Oc1ccc2c(=O)c(Oc3cccc(C)c3)coc2c1	13µM*	9%	20%	25%	3%	-15%
CCc1nnc(NC(=S)Nc2ccccc2)s1	22µM*	u	u	-5%	1%	u
Cc1nc2ccc3nc(NC(=O)C4COc5ccccc5O4)sc3c2s1 (stereo unspecified)	5%	-1%	-4%	1%	2%	-1%
O=C(Nc1cccc(C(=O)Nc2cccc(Br)c2)c1)c1ccccc1	x	-2%	15%	-2%	x	u
COc1ccc2nc(SCC(=O)N3CCCCC3)c(C#N)cc2c1	x	-2%	-3%	1%	-1%	-2%
Cc1cc(N2CCCCC2)nc2ccccc12	0%	-2%	-1%	1%	1%	u
C/C(=N\NC(=O)c1cc(C)nc2ccccc12)c1ccco1	0%	-3%	-4%	-1%	-2%	3%
Cc1ccc(C)c(NC(=O)Cn2c(=O)n(Cc3ccco3)c(=O)c3oc4ccccc4c32)c1	x	x	x	x	x	-6%
O=C(O)c1ccc(Cl)cc1NC(=O)C1CCCO1 (stereo unspecified)	-7%	x	x	x	5%	2%
SMILES	SMN2 splice up	NPC1 prom act	Rab9 promoter act	ELG1 genotox	Luc counter	FLuc modulator
O=C(O)/C=C\c1ccccc1Oc1cccc(Cl)c1	-2%	-10%	7%	2%	-1%	u
Cc1cc(OCc2cc(C(=O)NC(C)c3c(C)nn(C)c3C)no2)cc(C)c1Cl (stereo unspecified)	x	2.5µM*	2.2µM*	u	x	6.7µM*
C/C(=N\NC(=O)c1ccccc1)c1ccccc1Br	u	u	u	u	-5%	15µM*
COc1ccc(C(=O)OCC(=O)c2ccc(CNC(C)=O)s2)cc1	x	9%	23%	1%	x	11µM*
Cc1cccc(NC(=O)C(NS(=O)(=O)c2cccc3nsnc23)c2ccccc2)c1C (stereo unspecified)	0%	x	x	x	x	2%
Cn1cccc1C(=O)OCC(=O)Nc1ccc2[nH]c(=O)[nH]c2c1	x	x	x	4%	x	x
COC(=O)C1(C(=O)OC)CC2=C[C@H](CC2=O)Cc2ccccc2[C@@H]1C[N+](=O)[O-]	8%	x	x	x	0%	x
Clc1ccc(-n2ncc3c(NCCCn4ccnc4)ncnc32)cc1	22%	u	u	8.2µM*	0%	11µM*
CC(C)C(=O)Nc1ccc(-c2csc(-c3ccccc3)n2)cc1	u	2.2µM*	u	22%	-4%	u
Cc1cccc(NC(=O)c2ccccc2Br)n1	8%	8%	-6%	16%	14%	u
Cc1ccc(-c2ccc(SCC(=O)NCC3CCCO3)nn2)cc1 (stereo unspecified)	-1%	11%	18%	2%	-3%	17µM*
O=C(Nc1ccn(Cc2ccccc2)n1)c1cccc(Cn2cc([N+](=O)[O-])cn2)c1	-13%	4%	4%	-7%	-3%	15µM*
Oc1cc(-c2ccncc2)cc2cccnc12	x	-35%	-35%	-8%	x	u
COc1ccc(NC(=O)NC2CCCc3ccccc32)cc1 (stereo unspecified)	x	9%	10%	1%	x	-3%
COc1ccc(-n2nc3cc(C)c(N)c(Br)c3n2)cc1	7.9µM*	2.8µM*	1.3µM*	7.3µM*	-2%	1.1µM*
CC(C)CC(=O)Nc1cc2nn(-c3ccccc3)nc2cc1Cl	u	1.8µM*	1.4µM*	4.6µM*	16%	1.5µM*
COc1ccc2c(c1)[nH]c1c(=O)n(Cc3ccco3)cnc12	u	u	u	18µM*	3%	-14%
CCN(CC)c1ccc2cc(C(=O)Nc3ccccn3)c(=O)oc2c1	2.8µM*	0.32µM*	0.11µM*	u	-3%	0.54µM*
CCc1ccc(C2=NN(C(=O)OC)C(O)(C(F)(F)F)C2)cc1 (stereo unspecified)	-2%	0.45µM*	0.63µM*	u	-11%	2.7µM*
Cc1ccccc1N1CCN(S(=O)(=O)c2nnc(NC(=O)c3ccccc3)s2)CC1	x	x	x	x	x	-8%
CCCCOc1ccc(N=Cc2ccc[nH]2)cc1	x	1%	16%	5%	x	3.8µM*
Cc1csc(C(C#N)C(=O)c2cc3ccccc3o2)n1 (stereo unspecified)	11µM*	2.8µM*	2.8µM*	u	-18%	1.3µM*
COc1ccc2cc(C(=O)/C=C/c3cc(OC)c(OC)c(OC)c3)ccc2c1	x	1%	-4%	-5%	x	21µM*
COc1cccc(-n2c(=O)c3sc4ccccc4c3n(CC(=O)Nc3ccc(F)cc3F)c2=O)c1	-9%	x	x	x	x	0%
COc1ccc(S(=O)(=O)N(CCO)c2ccccc2CN(C)C/C=C/c2ccc(Cl)cc2)cc1	-67%	x	x	x	x	x
Cn1cccc1C(=O)NCC1COc2ccccc2O1 (stereo unspecified)	x	u	3.2µM*	16%	x	2%
Oc1c(C(c2ccccc2Cl)N2CCCC2)sc2nc(-c3ccco3)nn12 (stereo unspecified)	x	x	x	x	x	-20%
